Measured values as given in the supplement of paper PMC9492666.

Test system: HCC1937
Assay: relative cell viability, compound + erastin, vs DMSO (fraction of DMSO control); higher = less growth inhibition
Conditions: 72 h
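Also: viability read by CCK-8 kit in 96-well plates, part of a combination screen pairing lipid-metabolism-targeting compounds with erastin.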

Structure (SMILES) | relative cell viability
CC(C)(O)c1ccccc1CC[C@@H](SCC1(CC(=O)O)CC1)c1cccc(/C=C/c2ccc3ccc(Cl)cc3n2)c1 [Montelukast] + CCOc1ccccc1-n1c(C(C)N2CCN(C(=O)COc3ccc(Cl)cc3)CC2)nc2ccccc2c1=O [erastin] | 0.561
O=C(CCCCc1ccc2c(c1)OCO2)N1CCCCC1 + CCOc1ccccc1-n1c(C(C)N2CCN(C(=O)COc3ccc(Cl)cc3)CC2)nc2ccccc2c1=O [erastin] | 0.549
CCCCCCCCCCCC1=C(O)C(=O)C=C(O)C1=O [Embelin] + CCOc1ccccc1-n1c(C(C)N2CCN(C(=O)COc3ccc(Cl)cc3)CC2)nc2ccccc2c1=O [erastin] | 0.72
CC(C)C1=CC2=CC[C@@H]3[C@](C)(CCC[C@@]3(C)C(=O)O)[C@H]2CC1 [Abietic Acid] + CCOc1ccccc1-n1c(C(C)N2CCN(C(=O)COc3ccc(Cl)cc3)CC2)nc2ccccc2c1=O [erastin] | 0.673
Cc1cccc(Nc2cc(Cl)nc(SCC(=O)O)n2)c1C [Pirinixic Acid] + CCOc1ccccc1-n1c(C(C)N2CCN(C(=O)COc3ccc(Cl)cc3)CC2)nc2ccccc2c1=O [erastin] | 0.602
CS(=O)(=O)c1ccc(-c2nnc(/C=C/c3nnc(-c4ccc(C#N)cc4)o3)n2-c2ccccc2Cl)nc1 + CCOc1ccccc1-n1c(C(C)N2CCN(C(=O)COc3ccc(Cl)cc3)CC2)nc2ccccc2c1=O [erastin] | 0.735
CNC(=O)c1cccc(NC(=O)N2CCC(Oc3ccccc3Cl)CC2)c1 + CCOc1ccccc1-n1c(C(C)N2CCN(C(=O)COc3ccc(Cl)cc3)CC2)nc2ccccc2c1=O [erastin] | 0.566
CC[C@H](C)C(=O)O[C@H]1C[C@@H](C)C=C2C=C[C@H](C)[C@H](CC[C@@H]3C[C@@H](O)CC(=O)O3)[C@H]21 [Lovastatin] + CCOc1ccccc1-n1c(C(C)N2CCN(C(=O)COc3ccc(Cl)cc3)CC2)nc2ccccc2c1=O [erastin] | 0.804
COc1ccc2c(c1)c(CC(=O)O)c(C)n2C(=O)c1ccc(Cl)cc1 [Indometacin] + CCOc1ccccc1-n1c(C(C)N2CCN(C(=O)COc3ccc(Cl)cc3)CC2)nc2ccccc2c1=O [erastin] | 0.941
Cc1ccc(C)c(OCCCC(C)(C)C(=O)O)c1 [Gemfibrozil] + CCOc1ccccc1-n1c(C(C)N2CCN(C(=O)COc3ccc(Cl)cc3)CC2)nc2ccccc2c1=O [erastin] | 0.688
O=S(=O)(c1ccccc1)N(CC(F)(F)F)c1ccc(C(O)(C(F)(F)F)C(F)(F)F)cc1 + CCOc1ccccc1-n1c(C(C)N2CCN(C(=O)COc3ccc(Cl)cc3)CC2)nc2ccccc2c1=O [erastin] | 0.835
Cc1cc(C)c(S(=O)(=O)Nc2cccc(C(F)(F)F)c2)c(C)c1 + CCOc1ccccc1-n1c(C(C)N2CCN(C(=O)COc3ccc(Cl)cc3)CC2)nc2ccccc2c1=O [erastin] | 0.922
CCCC[S+]([O-])c1sc2nc(-c3cccs3)cc(-c3ccccc3)c2c1N (stereo not drawn) + CCOc1ccccc1-n1c(C(C)N2CCN(C(=O)COc3ccc(Cl)cc3)CC2)nc2ccccc2c1=O [erastin] | 0.72
Cc1nc2c([nH]1)c(=O)n(C)c(=O)n2Cc1ccco1 [Furafylline] + CCOc1ccccc1-n1c(C(C)N2CCN(C(=O)COc3ccc(Cl)cc3)CC2)nc2ccccc2c1=O [erastin] | 0.672
O=C(Nc1ccncc1)c1cc([N+](=O)[O-])ccc1Cl + CCOc1ccccc1-n1c(C(C)N2CCN(C(=O)COc3ccc(Cl)cc3)CC2)nc2ccccc2c1=O [erastin] | 0.47
c1cc(-c2cnn3cc(-c4ccc(OCCN5CCCCC5)cc4)cnc23)ccn1 [Dorsomorphin] + CCOc1ccccc1-n1c(C(C)N2CCN(C(=O)COc3ccc(Cl)cc3)CC2)nc2ccccc2c1=O [erastin] | 0.137
O=C(CCCCCCCC(=O)NCCO)NCCO [Adelmidrol] + CCOc1ccccc1-n1c(C(C)N2CCN(C(=O)COc3ccc(Cl)cc3)CC2)nc2ccccc2c1=O [erastin] | 0.701
CCCCCCS(=O)(=O)NC(=O)c1ccc(CSCc2ccc(-c3ccccc3)cc2)cc1 + CCOc1ccccc1-n1c(C(C)N2CCN(C(=O)COc3ccc(Cl)cc3)CC2)nc2ccccc2c1=O [erastin] | 0.705
